“And” between values parts separate entries of the source, which are not always exact repeats. Equal values may be shown once. Inconclusive results are not listed. Some compounds were tested as several samples or in several runs, with calls that do not always agree. The source made the active and inactive calls. How the source made its calls, unless noted: active means hit-call score of the fitted dose curve at least 0.9, where 1 is the maximum; inactive means score below 0.9.
Assays:
[1] = biological target: human Retinoid X Receptor beta (RXRb), RXRB (gene 6257) (UniProt P28702); test: ATG_RXRb_TRANS: Attagene TRANS-FACTORIAL HepG2 Assay for human Retinoid X Receptor beta (RXRb) (AID 2283013; active means hit-call score of the fitted dose curve at least 0.9, where 1 is the maximum)
Outline: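 Readout is reporter transcript induction after 24 h dosing. It is measured by RT-PCR of total RNA followed by fluorescent capillary electrophoresis. HepG2 liver cells carry transfected multiple reporter units driven by an exogenous RXRb-Gal4 fusion; activity is relative to DMSO.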

[2] = biological target: human Thyroid Receptor alpha (THRa1), THRA (gene 7067) (UniProt P10827); test: ATG_THRa1_TRANS: Attagene TRANS-FACTORIAL HepG2 Assay for human Thyroid Receptor alpha (THRa1) (AID 2283014; active means hit-call score of the fitted dose curve at least 0.9, where 1 is the maximum)
Outline: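 HepG2 cells transiently transfected with multiplexed GAL4-UAS reporter units for exogenous chimeric THRa1-Gal4; reporter mRNA measured 24 h after dosing by RT-PCR, 6-FAM labelling, HpaI digestion and capillary electrophoresis. Gain-of-signal fitted versus DMSO baseline.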

[3] = read-out: E-selectin (Homo sapiens) (UniProt P16581); test: BSK_3C_Eselectin: BioMAP Diversity Plus: 3C Assay for Eselectin Biomarker Activity (AID 2283015); settings: primary human endothelial cells (HUVEC); actives raise or lower the signal;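 on outcome: cell surface E-selectin protein quantified by ELISA 24 h after dosing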
Outline: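 Primary human umbilical vein endothelial cells (3C system) were dosed with chemical and cell-surface E-selectin measured by ELISA 24 h later. Bidirectional curve fitting used DMSO as negative control and baseline.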

[4] = read-out: Interleukin-1 alpha (IL1a), IL1A (gene 3552); test: BSK_BE3C_IL1a: BioMAP Diversity Plus: BE3C Assay for Interleukin-1 alpha (IL1a) Biomarker Activity (AID 2283016); settings: primary human bronchial epithelial cells; actives raise or lower the signal
Outline: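 IL-1a measured by ELISA after 24 h treatment of human primary bronchial epithelial cells, with gain or loss of signal fitted versus DMSO. Parallel cultures stained with SRB gauge overt cytotoxicity.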

[5] = read-out: Monocyte Chemoattractant Protein-1 (MCP1), CCL2 (gene 6347); test: BSK_3C_MCP1: BioMAP Diversity Plus: 3C Assay for Monocyte Chemoattractant Protein-1 (MCP1) Biomarker Activity (AID 2283017); settings: primary human endothelial cells (HUVEC); actives raise or lower the signal
Outline: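 Primary human umbilical vein endothelial cells (3C system) were exposed to test chemical for 24 h, after which MCP-1 was quantified by ELISA. Activity was fitted bidirectionally against DMSO as negative control and baseline.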

[6] = read-out: Monocyte Chemoattractant Protein-1 (MCP1), CCL2 (gene 6347); test: BSK_4H_MCP1: BioMAP Diversity Plus: 4H Assay for Monocyte Chemoattractant Protein-1 (MCP1) Biomarker Activity (AID 2283018); settings: primary human endothelial cells (HUVEC); actives raise or lower the signal
Outline: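 ELISA of MCP-1 (CCL2) 24 h after chemical dosing of HUVEC in the BioMAP 4H system. Gain or loss versus DMSO fitted; parallel SRB staining (560 nm) tracked overt cytotoxicity.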

[7] = read-out: Human Leukocyte Antigen - DR isotype (HLADR), HLA-DRA (gene 3122); test: BSK_3C_HLADR: BioMAP Diversity Plus: 3C Assay for Human Leukocyte Antigen - DR isotype (HLADR) Biomarker Activity (AID 2283019); settings: primary human endothelial cells (HUVEC); actives raise or lower the signal;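 on outcome: ELISA of cell-surface HLA-DR on HUVEC 24 h after dosing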
Outline: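 Primary human umbilical vein endothelial cells (3C system) were dosed with compound and cell-surface HLA-DR was quantified by ELISA at 24 h. Activity was fitted bidirectionally against DMSO as negative control and baseline.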

[8] = read-out: Interleukin-8 (IL8), CXCL8 (gene 3576); test: BSK_3C_IL8: BioMAP Diversity Plus: 3C Assay for Interleukin-8 (IL8) Biomarker Activity (AID 2283020); settings: primary human endothelial cells (HUVEC); actives raise or lower the signal
Outline: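 IL-8 was measured by ELISA in HUVEC cultures 24 h after chemical dosing, with gain or loss of signal fitted relative to DMSO. Parallel SRB total-protein staining tracked overt cytotoxicity.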

[9] = read-out: Monokine induced gamma interferon (MIG), CXCL9 (gene 4283); test: BSK_3C_MIG: BioMAP Diversity Plus: 3C Assay for Monokine induced gamma interferon (MIG) Biomarker Activity (AID 2283021); settings: primary human endothelial cells (HUVEC); actives raise or lower the signal;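 on AC50: MIG protein level measured by immunoassay in the treated endothelial cultures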
Outline: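 ELISA measurement of MIG in human umbilical vein endothelial cells 24 h after treatment. Cytotoxicity tracked by SRB staining in parallel cultures; gain or loss of signal fitted relative to DMSO.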

human Retinoid X Receptor beta (RXRb), RXRB (gene 6257), sequence (P28702 whole entry, looked up, the tested form may be a part): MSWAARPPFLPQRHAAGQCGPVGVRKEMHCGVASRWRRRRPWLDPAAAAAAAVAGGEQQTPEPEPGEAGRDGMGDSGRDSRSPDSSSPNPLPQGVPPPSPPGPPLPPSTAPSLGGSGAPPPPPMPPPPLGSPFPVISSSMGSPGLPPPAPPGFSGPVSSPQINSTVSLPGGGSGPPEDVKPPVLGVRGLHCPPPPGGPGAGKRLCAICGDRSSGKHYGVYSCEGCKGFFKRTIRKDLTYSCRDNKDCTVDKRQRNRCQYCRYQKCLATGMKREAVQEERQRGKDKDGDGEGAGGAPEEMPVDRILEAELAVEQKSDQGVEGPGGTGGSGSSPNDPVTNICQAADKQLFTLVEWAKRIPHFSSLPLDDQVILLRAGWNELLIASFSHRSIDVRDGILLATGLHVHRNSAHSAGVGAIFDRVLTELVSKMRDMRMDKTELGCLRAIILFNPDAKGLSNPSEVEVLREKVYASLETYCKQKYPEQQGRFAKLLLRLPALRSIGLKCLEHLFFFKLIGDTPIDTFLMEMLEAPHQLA
human Thyroid Receptor alpha (THRa1), THRA (gene 7067), sequence (P10827 whole entry, looked up, the tested form may be a part): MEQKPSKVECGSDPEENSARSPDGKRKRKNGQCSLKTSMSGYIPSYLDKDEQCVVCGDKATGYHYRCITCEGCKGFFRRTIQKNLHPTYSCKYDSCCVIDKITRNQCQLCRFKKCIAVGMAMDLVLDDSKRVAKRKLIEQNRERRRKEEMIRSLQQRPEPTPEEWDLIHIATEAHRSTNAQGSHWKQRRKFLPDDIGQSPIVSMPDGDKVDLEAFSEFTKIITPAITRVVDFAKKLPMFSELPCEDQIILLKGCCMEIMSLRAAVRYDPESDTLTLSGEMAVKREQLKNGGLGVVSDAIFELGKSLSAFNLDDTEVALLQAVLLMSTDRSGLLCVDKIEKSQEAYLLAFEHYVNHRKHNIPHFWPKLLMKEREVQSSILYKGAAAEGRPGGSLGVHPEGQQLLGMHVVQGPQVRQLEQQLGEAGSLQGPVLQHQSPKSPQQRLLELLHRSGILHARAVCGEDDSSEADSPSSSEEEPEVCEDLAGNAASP
E-selectin (Homo sapiens), sequence (P16581 whole entry, looked up): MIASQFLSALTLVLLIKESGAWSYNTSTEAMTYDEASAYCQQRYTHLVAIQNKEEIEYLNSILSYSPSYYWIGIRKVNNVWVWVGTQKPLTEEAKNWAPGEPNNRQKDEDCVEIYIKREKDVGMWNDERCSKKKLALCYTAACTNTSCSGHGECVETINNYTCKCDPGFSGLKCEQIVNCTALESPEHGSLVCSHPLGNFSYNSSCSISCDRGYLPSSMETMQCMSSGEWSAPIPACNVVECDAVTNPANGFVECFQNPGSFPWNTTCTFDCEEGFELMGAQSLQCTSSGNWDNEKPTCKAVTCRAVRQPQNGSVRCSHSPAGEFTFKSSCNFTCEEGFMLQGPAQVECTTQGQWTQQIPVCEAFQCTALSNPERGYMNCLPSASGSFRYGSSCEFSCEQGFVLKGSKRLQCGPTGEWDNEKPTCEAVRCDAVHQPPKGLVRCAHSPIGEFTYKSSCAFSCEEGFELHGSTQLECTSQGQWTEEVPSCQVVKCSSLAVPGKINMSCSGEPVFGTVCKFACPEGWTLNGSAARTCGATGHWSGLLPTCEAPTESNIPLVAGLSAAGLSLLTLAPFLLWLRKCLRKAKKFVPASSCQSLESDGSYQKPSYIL

| Structure (SMILES) | outcome [1] | outcome [2] | outcome [3] | outcome [4] | outcome [5] | outcome [6] | outcome [7] | outcome [8] | outcome [9] | AC50 [1] | AC50 [4] | AC50 [5] | AC50 [7] | AC50 [3] | AC50 [6] | AC50 [8] | AC50 [9] |
| --- | --- | --- | --- | --- | --- | --- | --- | --- | --- | --- | --- | --- | --- | --- | --- | --- | --- |
| COS(=O)(=O)OC | inactive | inactive | inactive | inactive | inactive | inactive | inactive | inactive | inactive | – | – | – | – | – | – | – | – |
| O=C(O)C(F)(F)C(F)(F)C(F)(F)C(F)(F)C(F)(F)C(F)(F)C(F)(F)C(F)(F)F | – | inactive | inactive | – | inactive | inactive | inactive | inactive | inactive | 13.3 µM (active) and 41.1 µM (active) and 26.3 µM (active) | 35 µM (active) and 49.9 µM (active) and 46.6 µM (active) | 54.7 µM (active) | 57.3 µM (active) and 55 µM (active) | – | – | – | – |
| CC(C)(c1ccccc1)c1ccc(O)cc1 | – | inactive | – | – | – | – | – | – | – | 9.21 µM (active) [middle of 4 runs] | 32.2 µM (active) | 39.3 µM (active) | 39 µM (active) | 34.7 µM (active) | 20 µM (active) | 35.6 µM (active) | 39.1 µM (active) |
| O=C(O)C(F)(F)C(F)(F)C(F)(F)C(F)(F)C(F)(F)C(F)(F)C(F)(F)C(F)(F)C(F)(F)F | – | inactive | inactive | – | – | inactive | – | inactive | inactive | 18.1 µM (active) and 13.4 µM (active) and 13.2 µM (active) | 18.5 µM (active) and 11.9 µM (active) and 13.4 µM (active) | 32.5 µM (active) and 54.6 µM (active) and 52.9 µM (active) | 33.2 µM (active) and 53.3 µM (active) and 56.7 µM (active) | 53.8 µM (active) and 54.9 µM (active) | 48.2 µM (active) and 53.7 µM (active) | 53.6 µM (active) and 47 µM (active) | 58.5 µM (active) and 52.5 µM (active) |
| CC(C)(O)C(=O)Nc1ccc([N+](=O)[O-])c(C(F)(F)F)c1 | inactive | inactive | inactive | inactive | inactive | inactive | inactive | inactive | inactive | 22.8 µM (active) and 28.1 µM (active) and 15.6 µM (active) | – | – | – | – | – | – | – |
| CCNc1nc(NC(C)C)nc(SC)n1 | inactive | inactive | inactive | inactive | inactive | inactive | inactive | inactive | inactive | – | – | – | – | – | – | – | – |
| Oc1c(Cl)c(Cl)c(Cl)c(Cl)c1Cl | inactive | inactive | – | – | – | inactive | – | inactive | inactive | – | 13.8 µM (active) and 21.4 µM (active) | 13.7 µM (active) | 14.7 µM (active) and 13.5 µM (active) | 14 µM (active) and 10.8 µM (active) | 7.96 µM (active) | 20 µM (active) | 34.5 µM (active) |
| C[C@]12CCC(=O)C=C1CC[C@@H]1[C@@H]2CC[C@@]2(C)[C@H]1CC[C@]2(C)O | inactive | inactive | inactive | inactive | inactive | inactive | inactive | inactive | inactive | – | – | – | – | – | – | – | – |
| CCOP(=S)(OCC)SCSC(C)(C)C | – | inactive | inactive | inactive | inactive | inactive | – | inactive | inactive | 25.7 µM (active) and 24.6 µM (active) | – | – | 32.5 µM (active) | – | – | – | – |
| COc1ccc(O)c(C(C)(C)C)c1 | – | inactive | inactive | inactive | inactive | inactive | inactive | inactive | inactive | 8.56 µM (active) | – | – | – | – | – | – | – |
| CCOCCOC(C)=O | inactive | inactive | inactive | inactive | inactive | inactive | inactive | inactive | inactive | – | – | – | – | – | – | – | – |
| Oc1ccc(C(c2ccc(O)cc2)(C(F)(F)F)C(F)(F)F)cc1 | – | inactive | – | – | – | – | – | – | – | 5 µM (active) [middle of 4 runs] | 30.8 µM (active) | 19.9 µM (active) | 18.5 µM (active) | 30.1 µM (active) | 14 µM (active) | 18.8 µM (active) | 34.9 µM (active) |
| Clc1ccc(C(Cl)(Cl)Cl)cc1 | inactive | inactive | inactive | inactive | inactive | inactive | inactive | inactive | inactive | – | – | – | – | – | – | – | – |
| ClC1=C(Cl)[C@]2(Cl)[C@@H]3[C@H]4C[C@H]([C@@H]5O[C@H]45)[C@@H]3[C@@]1(Cl)C2(Cl)Cl | inactive | inactive | inactive | inactive | inactive | – | – | inactive | inactive | – | – | – | 7.35 µM (active) | – | 5.75 µM (active) | – | – |
| Cc1cc(-c2ccc(N)c(C)c2)ccc1N | inactive | inactive | inactive | inactive | inactive | inactive | inactive | inactive | inactive | – | – | – | – | – | – | – | – |

— PubChem BioAssay (EPA / NIEHS)
